Assay outcomes as filed in PubChem BioAssay.
Compounds with a hit are over-represented: about 19% of the library has one in this group of screens.
IL-1B inflam inh: inhibitors of inflammasome signaling (IL-1 beta secretion) | THP-1 LPS/ATP IL-1B secretion, AlphaLISA, 16 h; stronger effect = lower value | activity change, % at 57.5 µM | hit rate 4.7% among 360,000; in the data active means activity change below about -50%; inconclusive means mostly about -30% to -49%
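Secreted IL-1B measured by AlphaLISA bead assay after 16 h compound exposure of THP-1 cells; compounds (final up to 57.5 uM) added 1 h before LPS (250 ng/mL) and ATP (1.25 mM) stimulation; lower signal means less secretion.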
DT40 TDP1 CPT: growth inhibition of DT40 Tdp1-/-;hTDP1 cells with camptothecin (screen for TDP1 inhibitors); AID 686979; chicken DT40 Tdp1-/-;hTDP1 cells + 20 nM CPT, ATP luminescence, 48 h; Potency, µM (series often up to 46.2 µM), for the others: at the top dose activity change, negative = growth inhibition, usual class: inhibitors; hit rate 12% among 420,000; further: potency means the concentration at half of the fitted maximal effect; nearly all actives have a fitted effect of over 55% in size
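Chicken DT40 Tdp1-/- cells complemented with human TDP1, 400 cells/well, exposed to compounds plus 20 nM camptothecin for at least 48 h at 37 C; viability read as ATP content by CellTiter-Glo luminescence.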
HT1080NT lethal: kills 2HG-producing HT-1080-NT fibrosarcoma cells; hit rate 1.6% among 360,000; AID 686970; HT-1080-NT fibrosarcoma viability, CellTiter-Glo ATP luminescence, 48 h; Potency, µM (highest dose often 46.1 µM), for inactives: at the top dose activity, negative = less viability, actives largely listed as cytotoxic;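 further: NT is the 2HG producing partner of a matched IDH1 knockdown line; potency means the concentration at half of the fitted maximal effect; 0% = DMSO-treated cells and -100% = media-only wells without cells; nearly all actives have a fitted effect of over 55% in size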
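HT-1080-NT; 750 cells/well; 5% FBS RPMI; 48 h compound, 37 degrees C; CellTiter-Glo luminescence; curve fitting and curve-class assignment.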
TDP1 cell noCPT: qHTS for Inhibitors of human tyrosyl-DNA phosphodiesterase 1 (TDP1): qHTS in cells in absence of CPT | DT40 Tdp1-/- hTDP1 cells, no CPT, ATP luminescence, 48 h | Potency, µM (highest dose often 46.2 µM), for inactives: top-dose activity change, negative = growth inhibition, usual class: inhibitors | hit rate 15% among 420,000 | AID 686978, 2013; further: potency means the concentration at half of the fitted maximal effect; nearly all actives have a fitted effect of over 55% in size
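Luminescent ATP content (CellTiter-Glo) served as the growth readout. Knockout chicken DT40 cells expressing human TDP1 were exposed to compounds without camptothecin for a minimum 48 hr at 37 °C.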
HT1080 IDH1KD tx: toxicity to HT-1080 IDH1 knockdown cells (counter line); HT-1080 IDH1 knockdown viability, ATP luminescence, 48 h; Potency, µM (top dose mostly 46.1 µM), inactives show at the highest dose activity, negative = toxicity, most hits filed as cytotoxic; AID 686971; hit rate 2% among 360,000;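 further: potency means the concentration at half of the fitted maximal effect; 0% = DMSO wells and -100% = cell-free medium wells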
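Luminescent ATP read-out (CellTiter-Glo, 10 min at room temperature) after 48 h compound exposure at 37 °C gave viability of IDH1-knockdown HT-1080 cells. Activity was normalised to DMSO and cell-free wells, then fitted as concentration-response curves.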
Starred values were filed as active, the others as inactive; [ ] = remark or other dose. Unless noted, the call rests on the fitted dose curve; in most records, active means well fitted curve in the direction sought with a large enough effect; inconclusive means small, poorly fitted or top-dose-only effect, or another doubt; inactive means no such curve, though single readings can be large; an effect the other way counts as inactive or inconclusive. Unless noted, on the % scale 0 is the no-effect control and ±100 the full control effect.

Screening O=C(CN1CCOCC1)c1cccc([N+](=O)[O-])c1 returned DT40 TDP1 CPT -9% and TDP1 cell noCPT -12%.
CN(C)C(=O)Oc1ccc2oc(=O)cc(-c3cc4ccccc4o3)c2c1 was read as IL-1B inflam inh 0, DT40 TDP1 CPT -23%, HT1080NT lethal 4%, TDP1 cell noCPT -13% and HT1080 IDH1KD tx 7%.
`Cn1c(O)c(N=Nc2cccc(S(=O)(=O)N3CCOCC3)c2)c(=O)n(C)c1=O` gave IL-1B inflam inh 49, DT40 TDP1 CPT -5%, HT1080NT lethal 5%, TDP1 cell noCPT 17% and HT1080 IDH1KD tx 4%.
`CCCCNC(C)(C)[P+](=O)O` gave DT40 TDP1 CPT -4% and TDP1 cell noCPT 7%.
`COc1cc(CC(C)N)cc(OC)c1OC` (configuration not stated) gave DT40 TDP1 CPT 4%[92.5 µM] and TDP1 cell noCPT -6%[92.5 µM].
CN1C2CCC1CC(=NO)C2 was read as IL-1B inflam inh 11, DT40 TDP1 CPT 0%, HT1080NT lethal 11%, TDP1 cell noCPT -3% and HT1080 IDH1KD tx 0%.
For COc1ccc(CNCCc2ccc(Cl)cc2)c(OC)c1OC the results were IL-1B inflam inh -17, DT40 TDP1 CPT 16µM*, HT1080NT lethal -13%, TDP1 cell noCPT 9.2µM* and HT1080 IDH1KD tx -2%.
Screening COc1c2c(c(CC=C(C)C)c3oc(=O)c(-c4ccc(O)cc4)c(O)c13)OC(C)(C)C=C2 returned DT40 TDP1 CPT -4% and TDP1 cell noCPT -23%.
O=C(NCCCN1CCCC1)c1ccc2c(c1)N(Cc1cccc(Cl)c1)C(=O)c1ccccc1S2=O (configuration not stated) was read as IL-1B inflam inh -16, DT40 TDP1 CPT inconclusive, HT1080NT lethal 16µM*, TDP1 cell noCPT inconclusive and HT1080 IDH1KD tx inconclusive.
Screening COc1ccc(NC(=O)CCc2nc(C3=CCN(Cc4cccc(C)c4)CC3)no2)c(OC)c1 returned DT40 TDP1 CPT 16µM* and TDP1 cell noCPT 12µM*.
c1ccc(C2(NC3=NCCO3)CCCCC2)cc1 was read as IL-1B inflam inh inconclusive, DT40 TDP1 CPT inconclusive, HT1080NT lethal -6%, TDP1 cell noCPT 9.2µM* and HT1080 IDH1KD tx -11%.
Screening COC(=O)[C@]12OC[C@]34C([C@@H](O)[C@@H]1O)[C@]1(C)CC(=O)C(O)=C(C)[C@@H]1C[C@H]3OC(=O)[C@H](O)[C@@H]24 (some centres not stated) returned IL-1B inflam inh -23, DT40 TDP1 CPT 2.9µM*, HT1080NT lethal inconclusive, TDP1 cell noCPT 1.5µM* and HT1080 IDH1KD tx inconclusive.
For CCCCNC(=O)C1CCCN(Cc2nc(-c3ccc(Cl)cc3)oc2C)C1 (configuration not stated) the results were DT40 TDP1 CPT 6.5µM* and TDP1 cell noCPT 4.1µM*.
For CN(CC1COc2ccccc2O1)c1nc(-c2cccnc2)nc2ccccc12 (configuration not stated) the results were IL-1B inflam inh inconclusive, DT40 TDP1 CPT 21µM*, HT1080NT lethal -15%, TDP1 cell noCPT 23µM* and HT1080 IDH1KD tx -3%.
`Cc1c(C=O)c2ccccc2n1Cc1ccccc1` gave IL-1B inflam inh 5, DT40 TDP1 CPT -5%, HT1080NT lethal -2%, TDP1 cell noCPT -26% and HT1080 IDH1KD tx -18%.
For CCCCOCCCn1c(N)c(C(=O)OC(C)COC)c2nc3ccccc3nc21 (configuration not stated) the results were IL-1B inflam inh inconclusive, DT40 TDP1 CPT inconclusive, HT1080NT lethal -25%, TDP1 cell noCPT inconclusive and HT1080 IDH1KD tx -21%.
For CC(=NCCC(c1ccccc1)c1ccccc1)c1c(O)n(C)c(=O)n(C)c1=O the results were IL-1B inflam inh 47, DT40 TDP1 CPT 21µM*, HT1080NT lethal -9%, TDP1 cell noCPT 13µM* and HT1080 IDH1KD tx -8%.
